Test results from ChEMBL document CHEMBL4649991.
Several values for one entry are separate records, joined by “and”; a condition that tells them apart may be missing. Equal entries are not always repeated.

Tests used:
[1] = target: Bromodomain-containing protein 4 (Homo sapiens) (UniProt O60885); conditions: Compound concentration 10.0 uM, Protein concentration 2.0 uM
[2] = target: T1, Transcription intermediary factor 1-alpha (Homo sapiens) (UniProt O15164); conditions: Compound concentration 10.0 uM, Protein concentration 2.0 uM
T1 sequence (whole entry): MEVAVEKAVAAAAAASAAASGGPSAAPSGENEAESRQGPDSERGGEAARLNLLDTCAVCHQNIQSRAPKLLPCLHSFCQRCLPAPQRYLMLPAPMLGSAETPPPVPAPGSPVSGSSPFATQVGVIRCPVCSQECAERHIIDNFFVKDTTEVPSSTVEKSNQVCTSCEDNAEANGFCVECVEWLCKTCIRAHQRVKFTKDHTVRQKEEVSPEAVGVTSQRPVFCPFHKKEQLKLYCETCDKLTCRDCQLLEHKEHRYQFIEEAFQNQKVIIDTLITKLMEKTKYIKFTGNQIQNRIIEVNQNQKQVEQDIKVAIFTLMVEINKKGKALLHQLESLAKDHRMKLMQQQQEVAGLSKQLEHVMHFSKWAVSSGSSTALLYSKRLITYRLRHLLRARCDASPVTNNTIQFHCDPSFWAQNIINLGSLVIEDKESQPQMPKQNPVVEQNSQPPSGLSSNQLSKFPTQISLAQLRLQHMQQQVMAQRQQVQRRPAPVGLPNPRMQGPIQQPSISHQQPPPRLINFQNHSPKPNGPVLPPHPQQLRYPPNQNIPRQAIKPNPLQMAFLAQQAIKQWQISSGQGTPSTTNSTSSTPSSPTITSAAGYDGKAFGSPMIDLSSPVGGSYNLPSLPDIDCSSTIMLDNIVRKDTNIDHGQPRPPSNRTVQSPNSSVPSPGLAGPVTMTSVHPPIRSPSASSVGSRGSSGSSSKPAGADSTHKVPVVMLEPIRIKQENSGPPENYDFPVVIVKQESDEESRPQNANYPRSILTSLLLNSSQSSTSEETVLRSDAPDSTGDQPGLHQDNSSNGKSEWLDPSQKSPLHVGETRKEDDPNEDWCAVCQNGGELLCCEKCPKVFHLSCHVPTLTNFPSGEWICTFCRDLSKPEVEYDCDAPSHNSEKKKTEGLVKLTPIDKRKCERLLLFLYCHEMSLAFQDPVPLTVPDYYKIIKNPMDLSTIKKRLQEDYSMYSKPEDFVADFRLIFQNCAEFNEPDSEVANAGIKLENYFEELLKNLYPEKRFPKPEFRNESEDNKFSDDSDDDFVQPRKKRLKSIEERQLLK

For `Cc1cc(=O)n(C)c2cc(N3C(=O)CC[C@@H](NS(=O)(=O)CC(C)C)[C@@H]3c3ccc(Cl)cc3)ccc12`, the ΔTm [1] was -0.29 °C and 0.14 °C and the ΔTm [2] was 0.23 °C.
